# The supplement of paper PMC10981050
# Structures can show the parent of a compound that is named as a salt.
# Tested on: MARIMO
# Assay: cell viability relative to vehicle control; higher = less cytotoxic
# Settings: 10 µM; SRSF2 genotype: SRSF2 wt/wt
# Summary of the method: (§1)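 After removal of identity-inconsistent compounds, the Selleck bioactive, kinase and epigenetic probe libraries were screened on CRISPR-edited mutant clones and isogenic wild-type clones of four leukaemia lines. Plates were 384-well, each well holding 2000 cells in 50 µL medium and receiving a single 10 µM acoustically dispensed dose. CellTiter-Glo luminescence was read 48 h later, after the supernatant was taken off. Genedata Screener was used to express viability as percent of the on-plate vehicle control.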
row,Structure (SMILES),cell viability [%]
1,O=C(O)C1=CO[C@@H](O[C@@H]2O[C@H](CO)[C@@H](O)[C@H](O)[C@H]2O)[C@H]2[C@@H]1C=C[C@]2(O)CO [Monotropein],106
2,Cn1ncc(Cl)c1-c1cc(C(=O)N[C@H](CN)Cc2cccc(F)c2)sc1Cl,63.7
3,Cc1ccc(OCC(O)C(C)NC(C)C)c2c1CCC2 (stereo not given),100
4,CN1CCCN(C(=O)c2cccc(-c3ccc(/C=C4/C(=O)Nc5ccc(Cl)cc54)o3)c2)CC1,0.37
5,O=S(=O)(c1ccccc1)c1cnc2c(N3CCNCC3)cccc2c1,95
6,CCn1c2ccccc2c2cc(Nc3ccnc(NCCCN4CCOCC4)n3)ccc21,24.9
7,Cc1cn(-c2cc(NC(=O)c3ccc(C)c(Nc4nccc(-c5cnccn5)n4)c3)cc(C(F)(F)F)c2)cn1 [Radotinib],111
8,CCCOc1ccc2[nH]c(NC(=O)OC)nc2c1 [Oxibendazole],7.72
9,COCC1=C(C(=O)OC(C)OC(=O)OC(C)C)N2C(=O)[C@@H](NC(=O)/C(=N\OC)c3csc(N)n3)[C@H]2SC1 (stereo not given in full) [Cefpodoxime proxetil],100
10,Oc1c(F)cc(-c2cnccc2-c2ccc(N3CCOCC3)cc2)cc1F,92.6

# Tested on: MOLM14
# Assay: as above
# Settings: 10 µM; SRSF2 genotype: SRSF2 P95H/wt
# Summary of the method: as §1
row,Structure (SMILES),cell viability [%]
1,CCc1c(O)cc(O)c(C(=O)c2ccc(OCCN3CCOCC3)c(OC)c2)c1CC(=O)N(CCOC)CCOC,2.57
2,O=C(NCCS(=O)(=O)c1ccc(C(F)(F)F)cn1)c1ccc(Cl)cc1,102
3,Clc1ccc2c(c1)CCc1cccnc1C2=C1CCNCC1 [Desloratadine],88.8
4,Cc1ccc(C(=O)O)c(O)c1 [4-Methylsalicylic acid],99.7
5,CCC(=O)Nc1cccc(Oc2nc(Nc3ccc(N4CCN(C)CC4)cc3OC)ncc2Cl)c1,39.9
6,CN(N=O)C(=O)NC1C(O)OC(CO)C(O)C1O (stereo not given) [Streptozotocin (STZ)],97.2
7,C=CS(=O)(=O)NC1CCN(C(=O)CNc2cc(I)c(Cl)cc2OC)CC1 [K-Ras(G12C) inhibitor 9],60.6
8,CCCc1nn(C)c2c(=O)[nH]c(-c3cc(S(=O)(=O)N4CCN(C)CC4)ccc3OCC)nc12 [Sildenafil citrate],108
9,CNC(=O)Nc1ccc(-c2nc(N3CC4CCC(C3)O4)c3cnn(C4CCC5(CC4)OCCO5)c3n2)cc1,36
10,CO/N=C(\C(=O)N[C@@H]1C(=O)N2C(C(=O)O)=C(CSc3nc(C)c(CC(=O)O)s3)CS[C@H]12)c1csc(N)n1 [Cefodizime Sodium],97.1
11,COC(=O)C1=C(C)NC(C)=C(C(=O)OCCN2CCN(C(c3ccccc3)c3ccccc3)CC2)C1c1cccc([N+](=O)[O-])c1 (stereo not given) [Manidipine (Manyper)],73.9
12,Cc1cccc(CC(=O)N2CCc3c2ccc(-c2cn(C)c4ncnc(N)c24)c3F)n1,80.8
13,CNC1CCCN(c2c(F)cc3c(=O)c(C(=O)O)cn(C4CC4)c3c2OC)C1 (stereo not given) [Balofloxacin],107
14,Cc1ccc(S(=O)(=O)NC(=O)NN2CC3CCCC3C2)cc1 (stereo not given) [Gliclazide (Diamicron)],103
15,CN1CC2c3ccccc3Oc3ccc(Cl)cc3C2C1 (stereo not given) [Asenapine maleate],88
16,CC[C@H]1OC(=O)[C@H](C)[C@@H](O[C@H]2C[C@@](C)(OC)[C@@H](O)[C@H](C)O2)[C@H](C)[C@@H](O[C@@H]2O[C@H](C)C[C@H](N(C)C)[C@H]2O)[C@](C)(O)C[C@@H](C)/C(=N\OCOCCOC)[C@H](C)[C@@H](O)[C@]1(C)O [Roxithromycin (Roxl-150)],101
17,CC(C)c1nc(CN(C)C(=O)N[C@H](C(=O)N[C@@H](Cc2ccccc2)C[C@H](O)[C@H](Cc2ccccc2)NC(=O)OCc2cncs2)C(C)C)cs1 [Ritonavir],81.8
18,Nc1nccc(Oc2ccc3c(C(=O)Nc4cccc(C(F)(F)F)c4)cccc3c2)n1,93.6
19,N[C@@H](Cc1c[nH]c2ccc(O)cc12)C(=O)O [5-hydroxytryptophan (5-HTP)],93.3
20,CCCOc1ccc2c(c1)CC[C@@H]1[C@@H]2CC[C@]2(C)[C@@H](OC)CC[C@@H]12 [Promestriene],83.1

row,Structure (SMILES),cell viability [%]
1,CCOCCn1c(N2CCCN(C)CC2)nc2ccccc21 [Emedastine],102
2,COc1cc2c(c(OC)c1OC)-c1c(cc3c(c1OC)OCO3)C[C@H](C)[C@](C)(O)[C@H]2OC(=O)c1ccccc1 [Schisantherin A],100
3,COc1ccc2c(c1O)-c1c(O)c(OC)cc3c1[C@H](C2)[N+](C)(C)CC3 [Magnoflorine],99.3
4,NCc1c[nH]c(=S)n1[C@H]1CCc2c(F)cc(F)cc2C1 [Nepicastat hydrochloride],88.4
5,CC(=O)Nc1ccc(OC(=O)c2ccccc2OC(C)=O)cc1 [Benorylate],104
6,CCC(=O)NC[C@@H]1C[C@H]1c1cccc2c1CCO2 [Tasimelteon],89
7,COc1ncnc(NS(=O)(=O)c2ccc(N)cc2)c1OC [Sulfadoxine (Sulphadoxine)],95.4
8,N[C@@H](Cc1cc(I)c(Oc2cc(I)c(O)c(I)c2)c(I)c1)C(=O)O [Levothyroxine sodium],92.9
9,C=C(C)[C@@H]1CC[C@]2(C(=O)O)CC[C@]3(C)[C@H](CC[C@@H]4[C@@]5(C)CC[C@H](O)[C@@](C)(CO)[C@@H]5CC[C@]43C)[C@@H]12 [23-Hydroxybetulinic acid],100
10,C[C@]12C=CC(=O)C=C1CC[C@H]1[C@@H]3C[C@@H](O)[C@](O)(C(=O)CO)[C@@]3(C)C[C@H](O)[C@@]12F [Triamcinolone (Aristocort)],107
11,O=C(O)C1=CO[C@@H](O[C@@H]2O[C@H](CO)[C@@H](O)[C@H](O)[C@H]2O)[C@H]2[C@@H]1C=C[C@]2(O)CO [Monotropein],104
12,Cn1ncc(Cl)c1-c1cc(C(=O)N[C@H](CN)Cc2cccc(F)c2)sc1Cl,34.9
13,Cc1ccc(OCC(O)C(C)NC(C)C)c2c1CCC2 (stereo not given),93.1
14,CN1CCCN(C(=O)c2cccc(-c3ccc(/C=C4/C(=O)Nc5ccc(Cl)cc54)o3)c2)CC1,0.32
15,O=S(=O)(c1ccccc1)c1cnc2c(N3CCNCC3)cccc2c1,98.7
16,CCn1c2ccccc2c2cc(Nc3ccnc(NCCCN4CCOCC4)n3)ccc21,2.38
17,Cc1cn(-c2cc(NC(=O)c3ccc(C)c(Nc4nccc(-c5cnccn5)n4)c3)cc(C(F)(F)F)c2)cn1 [Radotinib],104
18,CCCOc1ccc2[nH]c(NC(=O)OC)nc2c1 [Oxibendazole],10.9
19,COCC1=C(C(=O)OC(C)OC(=O)OC(C)C)N2C(=O)[C@@H](NC(=O)/C(=N\OC)c3csc(N)n3)[C@H]2SC1 (stereo not given in full) [Cefpodoxime proxetil],90.4
20,Oc1c(F)cc(-c2cnccc2-c2ccc(N3CCOCC3)cc2)cc1F,75.5
